Inhibition data for 25 compounds are collected here from PubChem BioAssay AID1626 (SRMLSC, 2009).

Molecules are shown by their SMILES. The campaign covered roughly 220,000 compounds. About 2,000 (0.91%) were called active. Roughly 2% stayed inconclusive and do not appear here. The list is a sample of the results. Results with a measured potency or affinity are listed apart. Values without a mark were called inactive. No stated cut-off is given here; in the data, inconclusive means inhibition above about 80% without an active follow-up result; inactive means below that; test concentration not stated here.

The experiment can be described thus: M. tuberculosis H37Rv growth inhibitors, H37Rv strain (AID 1626).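 Further: bacteria incubated seven days before Alamar blue readout; 0% = bacteria only wells and 100% = bacteria with antibiotic wells.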 Particulars: hits give high values, concentration not given here.
The inhibition is the change of the read-out against control, counted positive when it falls. As for `Cc1ccc(NC2=C(Cl)C(=O)OC2OC(C)C)cc1` (stereo not given), the inhibition was -6.44%.

Take `CCN(CC)S(=O)(=O)c1ccc(N2CCOCC2)c(NC(=O)c2ccc(NC(C)=O)cc2)c1`: the inhibition was -0.34%.

As to `CCCCN1/C(=C/c2ccc3ccccc3[n+]2CC)Sc2ccccc21`, the inhibition is -5.31%.

With `CC(=S)/C=C1\Sc2ccccc2N1C`, the inhibition is -6.98%.

With `NC(=O)C1=NOC(CNc2ncc(C(F)(F)F)cc2Cl)C1` (stereo not given), the inhibition is -9.36%.

Regarding `CCN(CC)S(=O)(=O)c1ccc(C(=O)N2CCc3ccccc32)cc1`, the inhibition is -0.89%.

As to `O=C(/C=C/c1ccccc1)NCc1cccnc1`, the inhibition is -0.63%.

As to `COc1c(C)cc(Br)cc1C(=O)Nc1ccccc1N1CCN(C(=O)c2ccccc2)CC1`, the inhibition was 19.8%.

Turning to `O=C(Nc1ccccc1N1CCN(C(=O)c2ccccc2)CC1)c1cc(Br)ccc1Cl`, the inhibition is 8.71%.

As to `Cc1cc(C)n2[nH]c(=O)c(N=Nc3cccc(C(F)(F)F)c3)c2n1`, the inhibition is 46.9%.

As to `Cc1[nH]n(C2=NCCS2)c(=O)c1N=Nc1ccccc1`, the inhibition is 2.69%.

In the case of `CN(c1ccccc1C(=O)N1CCN(Cc2ccc3c(c2)OCO3)CC1)S(C)(=O)=O`, the inhibition was -0.54%.

As to `O=C(CCC(=O)OCc1cccc(C(=O)Oc2ccccc2)c1)Nc1cccc2ccccc12`, the inhibition is 4.16%.

Consider `COc1ccc(NC(=O)CCC(=O)OCc2ccc(C(=O)Oc3ccc(Cl)cc3)cc2)cc1`, for which the inhibition is 23.3%.

Regarding `CC(C)(C)Nc1c([N+](=O)[O-])c(=O)sc2ccccc12`, the inhibition was -10.8%.

Consider `NC(=O)C1CCN(C(=O)c2ccc3c(=O)n(Cc4ccco4)c(SCC(=O)c4ccccc4)nc3c2)CC1`, for which the inhibition was -1.82%.

Take `CN(CCO)c1nc(N)c(C#N)c(CC#N)c1C#N`: the inhibition was -7.58%.

`CCOc1ccccc1N1CCN(CC(=O)NC(=O)NCc2ccco2)CC1`: the inhibition is -1.18%.

For `COc1ccc(NC(=O)N2CCCCCC2)c(OC)c1`, the inhibition is -4.07%.

`CC(C)Cn1c(N)c(C(=O)COC(=O)c2ccc(Cl)cc2)c(=O)n(C)c1=O`: the inhibition is 11.4%.

As for `Cn1c(N)c(C(=O)COC(=O)c2cnc(Cl)c(Cl)c2)c(=O)n(C)c1=O`, the inhibition is -6.46%.

In the case of `CCOc1ccccc1CNc1nc2nc3c(c(=O)n2[nH]1)CCC3`, the inhibition was -2.76%.

For the compound `O=c1c2c(nc3nc(NCc4cccc(Cl)c4)[nH]n13)CCC2`, the inhibition was 2.7%.

On to `COc1ccccc1CNc1nc2nc3c(c(=O)n2[nH]1)CCC3`, for which the inhibition is 0.1%.

For `O=c1c2c(nc3nc(NCc4ccccc4Cl)[nH]n13)CCC2`, the inhibition is -14.3%.
